AHR activator – activators of human aryl hydrocarbon receptor; P35869; AHR-responsive luciferase reporter cells, luminescence; activation, % at 5 µM; actives 2.5% (n = 320,000); AID 2796; in the data active means activation above about 47%
Target sequence (P35869 whole entry, looked up): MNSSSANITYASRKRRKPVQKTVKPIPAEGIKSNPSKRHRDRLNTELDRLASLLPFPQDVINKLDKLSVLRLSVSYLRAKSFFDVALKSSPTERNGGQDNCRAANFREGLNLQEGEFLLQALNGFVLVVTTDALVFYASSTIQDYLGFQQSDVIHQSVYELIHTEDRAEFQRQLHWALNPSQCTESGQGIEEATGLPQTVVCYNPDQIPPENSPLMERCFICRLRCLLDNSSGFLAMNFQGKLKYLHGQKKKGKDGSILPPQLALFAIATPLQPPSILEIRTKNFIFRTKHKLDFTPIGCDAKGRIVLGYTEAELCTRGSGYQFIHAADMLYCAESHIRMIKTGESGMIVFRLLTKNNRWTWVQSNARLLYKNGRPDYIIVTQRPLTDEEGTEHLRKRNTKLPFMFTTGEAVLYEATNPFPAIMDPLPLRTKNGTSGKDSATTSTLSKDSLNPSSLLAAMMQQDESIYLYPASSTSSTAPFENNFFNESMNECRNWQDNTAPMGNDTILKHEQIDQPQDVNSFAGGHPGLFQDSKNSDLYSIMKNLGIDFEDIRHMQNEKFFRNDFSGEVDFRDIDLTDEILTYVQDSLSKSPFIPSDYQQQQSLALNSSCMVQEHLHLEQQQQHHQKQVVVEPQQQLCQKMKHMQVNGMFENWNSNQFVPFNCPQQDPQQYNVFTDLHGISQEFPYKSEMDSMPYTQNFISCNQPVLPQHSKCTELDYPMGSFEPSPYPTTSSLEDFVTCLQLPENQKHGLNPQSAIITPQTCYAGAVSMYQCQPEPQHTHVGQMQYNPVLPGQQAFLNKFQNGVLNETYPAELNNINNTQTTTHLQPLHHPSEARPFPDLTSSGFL
FXN GAA850 act – frataxin GAA850 promoter activation; AID 540364; HEK293 lucGAA850 FXN promoter luciferase reporter, 24 h; percent of 10 µM SAHA response; activation, % at 6 µM; actives 0.56% (n = 360,000);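 active means activation above the average of all compounds screened plus 3 SD, cutoff fixed separately per campaign, cut at about 7.5% in these data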
HSF1 activator – increases HSF-1 driven luciferase reporter signal. NIH3T3-HGL HSF-1 luciferase reporter, MG132, 8 h; 100% = twice DMSO control signal. activation, % at 9 µM. actives 1.7% (n = 300,000). AID 504408;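 active means mean replicate activation of at least 50% with a set share of replicates each reaching 50%; inconclusive means only one of those two conditions met; inactive means mean below 50% and too few replicates reaching it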
HSF1 inhib – HSF1 inhibition; activity change, negative = inhibition, % at 7.5 µM (by protocol); actives 0.77% (n = 300,000); AID 2098; NIH3T3-HGL HSE-luciferase, MG132-induced, luminescence 8 h; hits give low values;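 active means more than half of replicate wells show activity change below -50%, luminescence cut by over half; inconclusive means some wells, but at most half, below -50%; inactive means no replicate well below -50%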;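 further: luciferase reports HSF-1 transcriptional activity via heat shock element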
Of the large screens only hits and unclear results are named; the others gave an inactive call. Compounds with a hit are over-represented: about 4.6% of the library has one in this group of screens.

Cc1nc(NCc2ccco2)c2c(C)c(C)sc2n1	none
CC(CCc1ccccc1)NC(=S)NC(=O)c1ccco1 (configuration not stated)	none
COC(=O)c1ccccc1NC(=O)Nc1ccc2c(c1)OCO2	none
FC(F)(F)c1nnc2ccc(N3CCCCC3)nn12	none
Cc1cccc(NC(=O)c2ccc([N+](=O)[O-])s2)c1C	HSF1 activator 56
Cc1ccc(CNS(=O)(=O)c2c(C)n(C)c(=O)n(C)c2=O)cc1	none
CCCn1c(=S)[nH]c2cc(Cl)ccc21	none
CCn1c(SCC(=O)Nc2cccc(NC(C)=O)c2)nc2c([nH]c3ccccc32)c1=O	AHR activator 57
Nc1nc(SCC(=O)NCc2ccc3c(c2)OCO3)n[nH]1	none
CCOC(=O)N1CCN(C(=O)CSc2nc3c([nH]c4ccccc43)c(=O)n2C)CC1	AHR activator 51
COc1ccccc1N1CCN(CC(=O)Nc2ccccc2C(=O)NCCc2ccccc2)CC1	AHR activator 63 (no result: HSF1 activator, HSF1 inhib)
Cc1cccn2cc(COc3ccc(-c4ccccc4)cc3)nc12	HSF1 activator 68.9 (no result: AHR activator)
Cc1ccc(-c2nc3cc(C)ccc3o2)cc1	none
COCCNC(=O)c1cc2c(-c3ccc(Cl)cc3)nn(C)c2s1	AHR activator 59
O=C(NCC(c1cccs1)N1CCOCC1)c1ccccc1NS(=O)(=O)c1ccc(Cl)cc1 (configuration not stated)	none
COc1ccc(C(=O)Nc2nnc(Cc3cccs3)s2)cc1OC	AHR activator 78
COc1ccccc1N(/N=C1\Sc2ccccc2C1=O)C(C)=O	HSF1 inhib -68
C=CCc1c(N(CC)CC)nc(C)[nH]c1=O	none
CCOC(=O)N1CCN(S(=O)(=O)c2ccc(F)c(C(=O)Nc3ccc(C(C)C)cc3)c2)CC1	HSF1 activator 68.6
CCc1c(C(=O)Nc2cc(C)ccc2OC)[nH]c(C)c1C(C)=O	AHR activator 52
C/C(N)=C(/C#N)C(=O)COC(=O)CNS(=O)(=O)c1ccc(F)c(F)c1F	none
O=C(COC(=O)c1ccc(O)cc1)Nc1cccc(S(=O)(=O)N2CCCCC2)c1	none
CCCCN(C)CCNC(=O)c1cc2c(-c3ccccc3F)nn(C)c2s1	HSF1 inhib -63
O=C(NCc1ccco1)C(=O)NCC(c1ccco1)N1CCOCC1 (configuration not stated)	HSF1 inhib -69
COc1ccc(NC(=O)n2ncc3cc(Cl)ccc32)cc1OC	HSF1 activator 53
CC(=O)N(Cc1ccc(F)cc1)C1=C(NCc2ccccc2)C(=O)c2ccccc2C1=O	none (no result: AHR activator)
Cc1ccc2c(c1)N(CCCC(=O)NCCCN1CCCCC1)C(=O)CO2	none
CC(NC(=O)c1ccccc1Cl)C(=O)N1CCN(Cc2ccc3c(c2)OCO3)CC1 (configuration not stated)	none (no result: HSF1 activator, HSF1 inhib)
CCOC(=O)N1CCN(Cc2nc(N)nc(Nc3ccccc3C)n2)CC1	none
O=C(CSc1nc2cc(Cl)ccc2c(=O)n1Cc1ccco1)Nc1ccc(S(=O)(=O)N2CCOCC2)cc1	HSF1 activator 79
CCCCCCCCOC(=O)c1ccc(N)cc1	none
O=C(CSc1nc2c(c(=O)[nH]1)CCC2)Nc1cccc(F)c1	none
CC(=O)c1ccc(NC(=O)CN2C(=O)NC3(CCCc4ccccc43)C2=O)cc1 (configuration not stated)	none (no result: HSF1 activator, HSF1 inhib)
CN1CCN(c2ccc(-c3ccc4ccccc4n3)cc2)CC1	HSF1 inhib -89.7 (no result: AHR activator)
CC(=O)n1cc(C(C[N+](=O)[O-])SCCN)c2ccccc21 (configuration not stated)	AHR activator 51, HSF1 activator 59
Clc1nc(-c2ccccc2)cc(-c2ccc(Br)cc2)n1	AHR activator 69
O=C(CSc1nnc(-c2ccncc2)s1)Nc1ccccc1	none
Cc1cc(C(C)(C)C)oc1C(=O)N(CC(=O)NC1CCCC1)c1c(C)cccc1C	HSF1 inhib -52.8
COc1ccc(OCC(=O)Nc2ccccc2O)cc1	HSF1 activator 75
CC(=O)CSc1nnc2cc(C)c3ccccc3n12	none
Cc1sc(NC(=O)c2ccco2)c(CN2CCN(c3ccccn3)CC2)c1C	none
CCN(CC)c1ccc(/C=C2\SC(=O)N(C(C)C)C2=O)o1	FXN GAA850 act 14, HSF1 activator 295
Oc1ccc(Cl)cc1-c1cc(-c2ccccc2)n[nH]1	AHR activator 66
COc1ccc(NC(=O)c2ccc3ccccc3c2)cc1	AHR activator 57.8, HSF1 activator 62.4
COc1ccc(-n2nc(C#N)c(Cl)cc2=O)cc1	FXN GAA850 act 33 (no result: AHR activator, HSF1 activator, HSF1 inhib)
Cc1cc(C)nc(Nc2cccc(C(F)(F)F)c2)n1	none
O=C(O)CN1C(=O)/C(=C\c2ccccc2OCc2ccc(Cl)cc2)SC1=S	AHR activator 59.2
CCOC(=O)CSc1ccc(C(=O)Nc2ccc(Cl)cc2)cn1	AHR activator 58

Screening results: PubChem, several laboratories
